Assay results as given in PubChem BioAssay (NCATS).
Where “and” joins values, the source holds several entries; their conditions need not be identical. Identical values can stand only once. Records with an inconclusive call do not appear. Calls of active or inactive are those of the source. Calls follow the shape of the dose curve; as a rule, active = well fitted curve in the direction sought with a large enough effect; inconclusive = small, poorly fitted or top-dose-only effect, or another doubt; inactive = no such curve, though single readings can be large; an effect the other way counts as inactive or inconclusive.

Tests used:
[1] = biological target: Cellular tumor antigen p53 (Homo sapiens) (UniProt P04637); test: Primary qHTS for small molecule compounds that upregulate eGFP-tagged delta133p53alpha (in N-terminal) cells. (AID 2060322); conditions: NCI-H358 eGFP-delta133p53alpha fluorescence, 24 h; activation: stronger effect = higher value; also: nearly all actives have a fitted effect of over 75% in size; also: potency is read from the fitted curve at half-maximal effect;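 as to activation: cells pre-induced with doxycycline then dosed without doxycycline; series mostly up to about 56 µM; 0% = DMSO vehicle and 100% = reference activator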
Sequence of Cellular tumor antigen p53 (Homo sapiens) (P04637 whole entry, looked up): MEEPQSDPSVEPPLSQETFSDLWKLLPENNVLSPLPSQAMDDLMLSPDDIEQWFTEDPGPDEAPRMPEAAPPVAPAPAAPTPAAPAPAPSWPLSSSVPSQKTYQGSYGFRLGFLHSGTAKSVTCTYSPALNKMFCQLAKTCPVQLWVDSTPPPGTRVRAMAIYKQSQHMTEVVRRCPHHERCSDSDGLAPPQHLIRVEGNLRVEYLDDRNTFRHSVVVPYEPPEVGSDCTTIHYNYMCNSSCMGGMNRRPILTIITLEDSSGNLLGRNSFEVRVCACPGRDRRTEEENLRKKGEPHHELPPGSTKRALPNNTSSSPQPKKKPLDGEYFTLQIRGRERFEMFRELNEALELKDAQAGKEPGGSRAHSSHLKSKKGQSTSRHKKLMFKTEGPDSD
In short: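 NCI-H358 cells pre-induced 24 h with 10 ng/ml doxycycline for eGFP-delta133p53alpha, plated dox-free and exposed 24 h at 37C to titrated compounds. Fixed, Hoechst-stained; gated GFP peak intensity by laser scanning cytometry, normalized to DMSO (0%) and 57.5 uM 5-azacytidine (100%).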

[2] = biological target: Aldehyde dehydrogenase, mitochondrial (Homo sapiens) (UniProt P05091); test: qHTS for Inhibitors of the Aldehyde Dehydrogenase Family (ALDH2) Primary screen (AID 2061308);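 also: plate controls were vehicle for no effect and reference inhibitor for full effect; nearly all actives have a fitted effect of over 55% in size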
[3] = biological target: Retinaldehyde dehydrogenase 3 (Homo sapiens) (UniProt P47895); test: qHTS for Inhibitors of the Aldehyde Dehydrogenase Family (ALDH1A3) Validation screen (AID 2061312); also: % is scaled to controls: 0 for no effect and ±100 for the full control effect; nearly all actives have a fitted effect of over 45% in size
[4] = biological target: Retinaldehyde dehydrogenase 3 (Homo sapiens) (UniProt P47895); test: qHTS for Inhibitors of the Aldehyde Dehydrogenase Family (ALDH1A3) Primary screen (AID 2061315);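 also: plate controls were DMSO vehicle for no effect and reference inhibitor for full effect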
[5] = BET inhibitor-based combinations targeting novel dependencies in MECOM-rearranged (r) AML: SET-2 cell line (AID 2202231); conditions: SET-2 AML cells viability, CellTiter-Glo luminescence, 48 h; viability: stronger effect = lower value, concentration not given here; also: nearly all actives have a fitted effect of over 35% in size; also: potency is read from the fitted curve at half-maximal effect;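 as to viability: plate controls were DMSO treated cells for no effect and wells without cells for full effect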
In short: (§1)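 Cells were plated at 500 per well and exposed to an 11-point dose series of each drug for 48 hr. Viability was measured by CellTiter-Glo luminescence, normalized to DMSO and empty-well controls, and summarized as AUC and per-cell-line Z-AUC.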

[6] = BET inhibitor-based combinations targeting novel dependencies in MECOM-rearranged (r) AML: OCI-AML3 cell line (AID 2202232); conditions: Potency: OCI-AML3 viability; also: nearly all actives have a fitted effect of over 35% in size; also: potency is read from the fitted curve at half-maximal effect
In short: as §1

[7] = BET inhibitor-based combinations targeting novel dependencies in MECOM-rearranged (r) AML: MV-4-11 cell line (AID 2202233); also: nearly all actives have a fitted effect of over 45% in size; also: potency is read from the fitted curve at half-maximal effect
In short: (§2)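 Activity is given as area under the curve and as Z-AUC, mean-centred within each cell line. It comes from 11-point dose curves normalized to DMSO and empty wells. CellTiter-Glo luminescence was read after 48 hr drug exposure of 500 cells/well.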

[8] = BET inhibitor-based combinations targeting novel dependencies in MECOM-rearranged (r) AML: HNT-34 cell line (AID 2202234); also: nearly all actives have a fitted effect of over 35% in size; also: potency is read from the fitted curve at half-maximal effect
In short: as §2

[9] = BET inhibitor-based combinations targeting novel dependencies in MECOM-rearranged (r) AML: UCSD-AML1 cell line (AID 2202235); also: nearly all actives have a fitted effect of over 40% in size; also: potency is read from the fitted curve at half-maximal effect
In short: as §2

[10] = BET inhibitor-based combinations targeting novel dependencies in MECOM-rearranged (r) AML: AML-191 cell line (AID 2202236; also: nearly all actives have a fitted effect of over 35% in size; also: potency is read from the fitted curve at half-maximal effect)
In short: as §1

[11] = BET inhibitor-based combinations targeting novel dependencies in MECOM-rearranged (r) AML: AML-194 cell line (AID 2202237; also: nearly all actives have a fitted effect of over 40% in size; also: potency is read from the fitted curve at half-maximal effect)
In short: as §1

On1ncc(C2CCNCC2)c1-c1cccc(-c2ccccc2)c1
inactive: activation [1] -8.11% | Potency [2] | Potency [3] | Potency [4]

CCCCC(=O)N1c2ccccc2NC2=C(C(=O)CCC2)C1c1ccccc1Cl (stereo not given)
inactive: activation [1] -4.77% | Potency [2] | Potency [3] | Potency [4]

Cc1cccc2c1NC(=O)C2(c1ccc(O)cc1)c1ccc(O)cc1
active: Potency [1] 213 nM
inactive: Potency [2] | Potency [3] | Potency [4]

O=C(O)Cc1ccc2oc(-c3ccc(NC(=O)/C=C/c4ccc(Br)cc4)c(F)c3)nc2c1
inactive: activation [1] 25.8% | Potency [2] | Potency [3] | Potency [4]

COc1ccc(C(=O)Nc2c(Cl)cncc2Cl)cc1OC1CCCC1
inactive: activation [1] 0% | Potency [2] | Potency [3] | Potency [4]

Cc1cc(C(=O)Nc2cccc(C(=O)Nc3cccc(C(F)(F)F)c3)c2)on1
inactive: activation [1] -7.16% | Potency [2] | Potency [3] | Potency [4]

O=C1CC2(CCCC2)[C@H](O)C(=O)N1CCCCN1CCN(c2ncccn2)CC1
inactive: activation [1] 4.77% | Potency [2] | Potency [3] | Potency [4]

CCC(C(C)O)n1ncn(-c2ccc(N3CCN(c4ccc(OCC5COC(Cn6cncn6)(c6ccc(F)cc6F)C5)cc4)CC3)cc2)c1=O (stereo not given)
inactive: activation [1] 5.25% | Potency [2] | Potency [3] | Potency [4]

O=S(=O)(Nc1cc(Cl)c(Oc2cnc3ccccc3c2)c(Cl)c1)c1ccc(Cl)cc1Cl
inactive: activation [1] -4.77% | Potency [2] | Potency [3] | Potency [4]

O=C(NCc1ccccn1)Nc1nnc(-c2ccco2)o1
inactive: activation [1] 11.9% | Potency [2] | Potency [3] | Potency [4]

CCNC(=O)C1CC(F)(c2ccc(CN3CCCC3)c(F)c2)C1 (stereo not given)
inactive: activation [1] -9.07% | Potency [2] | Potency [3] | Potency [4]

O=c1cc(N2CCOCC2)nc2c3ccccc3ccn12
inactive: activation [1] 6.21% | Potency [2] | Potency [3] | Potency [4]

O=C1NC(=O)C(c2cn3c4c(cccc24)CCC3)C1c1c[nH]c2ccccc12 (stereo not given)
inactive: activation [1] 18.6% | Potency [2] | Potency [3] | Potency [4]

O=C(NCCN1CCC(n2c(=O)[nH]c3ccccc32)CC1)c1ccc2ccccc2c1
inactive: activation [1] -1.43% | Potency [2] | Potency [3] | Potency [4]

CC1(C)CCC(C)(C)c2cc(C#Cc3ccc(C(=O)O)cc3)ccc21
inactive: activation [1] -5.25% | Potency [2] | Potency [3] | Potency [4]

O=C(COCC(=O)N1CCN(C(c2ccccc2)c2ccccc2)CC1)Nc1ccc(Cl)cc1C(=O)O
inactive: activation [1] -25.3% | Potency [2] | Potency [3] | Potency [4] | viability [5] 119% | Potency [6] | Potency [7] | Potency [8] | Potency [9] | Potency [10] | Potency [11]

Cc1c(F)cc(C(=O)NC2CC2)cc1-c1ccc(C(=O)NCC(C)(C)C)cn1
inactive: activation [1] 2.86% | Potency [2] | Potency [3] | Potency [4] | viability [5] 92.7% | Potency [6] | Potency [7] | Potency [8] | Potency [9] | Potency [10] | Potency [11]

CCCCCCOc1cc2c(cc1N(C)c1ncc(C(=O)O)cn1)C(C)(C)CCC2(C)C
inactive: activation [1] -3.82% | Potency [2] | Potency [3] | Potency [4]

COC(=O)Nc1nc2ccc(C(=O)c3ccc(F)cc3)cc2[nH]1
inactive: activation [1] 8.15% and 21.5% | Potency [2] | Potency [3] | Potency [4]
active: Potency [5] 833 nM | Potency [6] 590 nM | Potency [7] 742 nM | Potency [8] 417 nM | Potency [9] 468 nM | Potency [10] 332 nM | Potency [11] 332 nM

CCOCc1nc2c(N)nc3ccccc3c2n1CC(C)(C)O
inactive: activation [1] 4.77% | Potency [2] | Potency [3] | Potency [4] | viability [5] 108% | Potency [6] | Potency [7] | Potency [8] | Potency [9] | Potency [10] | Potency [11]

COc1cccc2c(NCc3ccccc3)nc(-n3c(N)nc4ccccc43)nc12
inactive: activation [1] -21.2% | Potency [2] | Potency [3] | Potency [4]
active: Potency [5] 7420 nM | Potency [6] 3320 nM | Potency [7] 7420 nM | Potency [8] 3720 nM | Potency [9] 4170 nM | Potency [10] 2950 nM | Potency [11] 2630 nM

CC[C@@H](C)Nc1cc(C(=O)NC2CC3CCC(C2)N3c2ccc(C(=O)C3CC3)cn2)c(C)cc1C(N)=O (stereo not given in full)
inactive: activation [1] -11% | Potency [2] | Potency [3] | Potency [4]
active: Potency [5] 132 nM | Potency [6] 166 nM | Potency [7] 66.1 nM | Potency [8] 148 nM | Potency [9] 263 nM | Potency [10] 209 nM | Potency [11] 118 nM
